Source: PubChem BioAssay (Tox21)
Results filed as inconclusive are left out. Active and inactive are the calls of the source. The call rests on the fitted dose curve; in most records, active means well fitted curve in the direction sought with a large enough effect in the repeat runs; inconclusive means weak or mixed curves; inactive means no such curve, though single readings can be large; an effect the other way counts as inactive or inconclusive.

Assays:
[1] = qHTS RealTime-Glo MT Cell Viability Assay in HepG2 cells - 24 hour (AID 1224867); further: nearly all actives have a fitted effect of over 50% in size
Procedure, shortened: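 Real-time, nonlytic viability: 600 HepG2 cells/well mixed with NanoLuc enzyme plus prosubstrate; 5 h settle, compound (DMSO) added by pintool; luminescence monitored over 40 h at 37 C.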

[2] = qHTS RealTime-Glo MT Cell Viability Assay in HEK293 cells - 32 hour (AID 1224868); further: top concentration of the series differs between compounds; nearly all actives have a fitted effect of over 50% in size
Procedure, shortened: (§1)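 Cells + reagent dispensed (600 cells/well, HEK293) → 5 h at 37 C/5% CO2 → 23 nL compound in DMSO pinned → 40 h at 37 C → luminescence read at 0, 8, 16, 24, 32, 40 h.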

[3] = A CellTox Green Cytotoxicity Assay to monitor cytotoxicity in HEK293 cells - 0 hour (AID 1224869); further: nearly all actives have a fitted effect of over 50% in size
Procedure, shortened: (§2)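 HEK293 cells premixed with CellTox Green dye were seeded at 600 cells/well and left 5 h at 37 C/5% CO2 before pin transfer of 23 nL compound in DMSO. Fluorescence from dye bound to dead-cell DNA was read during 40 h treatment.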

[4] = qHTS RealTime-Glo MT Cell Viability Assay in HepG2 cells - 40 hour (AID 1224870); further: nearly all actives have a fitted effect of over 50% in size
Procedure, shortened: (§3)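 HepG2 cells (600/well) mixed with RealTime-Glo MT reagent, settled 5 h at 37 C/5% CO2 before compound addition. Nonlytic NanoLuc luminescence from viable-cell prosubstrate reduction read repeatedly during 40 h treatment at 37 C.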

[5] = A CellTox Green Cytotoxicity Assay to monitor cytotoxicity in HEK293 cells - 40 hour (AID 1224871); further: nearly all actives have a fitted effect of over 45% in size
Procedure, shortened: as §2

[6] = qHTS RealTime-Glo MT Cell Viability Assay in HEK293 cells - 16 hour (AID 1224872)
Procedure, shortened: as §1

[7] = qHTS RealTime-Glo MT Cell Viability Assay in HepG2 cells - 8 hour (AID 1224873); further: nearly all actives have a fitted effect of over 55% in size
Procedure, shortened: as §3

[8] = qHTS RealTime-Glo MT Cell Viability Assay in HEK293 cells - 40 hour (AID 1224874); conditions: RealTime-Glo luminescence; max response: active compounds read low; further: nearly all actives have a fitted effect of over 50% in size
Procedure, shortened: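 HEK293 cells mixed with RealTime-Glo reagents (NanoLuc plus cell-permeant prosubstrate) at 600 cells/well, preincubated 5 h at 37 C/5% CO2, then given 23 nL compound in DMSO. Nonlytic luminescence from viable cells was read at 0, 8, 16, 24, 32 and 40 h.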

[9] = A CellTox Green Cytotoxicity Assay to monitor cytotoxicity in HepG2 cells - 16 hour (AID 1224876); further: nearly all actives have a fitted effect of over 45% in size
Procedure, shortened: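 HepG2 cells were seeded together with the CellTox Green dye at 600 cells/well, left 5 h at 37 C/5% CO2, then given compounds in DMSO. Fluorescence from dye bound to dead-cell DNA was read repeatedly over 40 h of treatment at 37 C.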

[10] = A CellTox Green Cytotoxicity Assay to monitor cytotoxicity in HEK293 cells - 24 hour (AID 1224875); further: series mostly up to about 77 µM; nearly all actives have a fitted effect of over 45% in size
Procedure, shortened: as §2
On the % scale 0 is the no-effect control and ±100 the full control effect.

N[C@@H](CSCCCO)C(=O)O
inactive: activity change, negative = cytotoxicity [1] 1.24% [at 15.8 µM] | activity change, negative = cytotoxic [2] 3.39% [at 15.8 µM] | cytotoxicity [3] -3.9% [at 15.8 µM] | activity change, negative = cytotoxic [4] 1.41% [at 15.8 µM] | cytotoxicity increase [5] -5.88% [at 15.8 µM] | activity change, negative = cytotoxicity [6] 2.66% [at 15.8 µM] | viability change, negative = cytotoxic [7] 1.95% [at 15.8 µM] | max response [8] 2.4% | cytotoxicity increase [9] -15.5% [at 15.8 µM]

CN(C)CCCO[C@@H]1[C@H]2OC(C)(C)O[C@H]2O[C@@H]1C(O)CO (stereo partly drawn)
inactive: outcome [1] | Potency [2] | Potency [3] | outcome [4] | Potency [5] | Potency [6] | outcome [7] | max response [8] 0.847% | Potency [10] | Potency [9]

CCCCCCCCCCOC(C)=O
inactive: outcome [1] | Potency [2] | Potency [3] | outcome [4] | Potency [5] | Potency [6] | outcome [7] | max response [8] 0.865% | Potency [10] | Potency [9]

O=C(O)CSCC(=O)NC1CCSC1=O (stereo not drawn)
inactive: outcome [1] | Potency [2] | Potency [3] | outcome [4] | Potency [5] | Potency [6] | outcome [7] | max response [8] -1.55% | Potency [10] | Potency [9]

CCc1occc(=O)c1O
inactive: outcome [1] | Potency [2] | Potency [3] | outcome [4] | Potency [5] | Potency [6] | outcome [7] | max response [8] 3.56% | Potency [10] | Potency [9]

C=CC(=O)CCCCC
inactive: outcome [1] | Potency [2] | Potency [3] | outcome [4] | Potency [5] | Potency [6] | outcome [7] | max response [8] -1.98% | Potency [10] | Potency [9]

CC(Oc1cc(Cl)ccc1Cl)C(=O)O (stereo not drawn)
inactive: outcome [1] | Potency [2] | Potency [3] | outcome [4] | Potency [5] | Potency [6] | outcome [7] | max response [8] -5.27% | Potency [10] | Potency [9]

CC1CCc2c(N3CCC(O)CC3)c(F)cc3c(=O)c(C(=O)O)cn1c23 (stereo not drawn)
inactive: outcome [1] | Potency [2] | Potency [3] | outcome [4] | Potency [5] | Potency [6] | outcome [7] | max response [8] -0.0801% | Potency [10] | Potency [9]

COC(=O)c1cc(Cl)cc(Cl)c1
inactive: outcome [1] | Potency [2] | Potency [3] | outcome [4] | Potency [5] | Potency [6] | outcome [7] | max response [8] -0.635% | Potency [10] | Potency [9]

CN(C)CCCCl
inactive: outcome [1] | Potency [2] | Potency [3] | outcome [4] | Potency [5] | Potency [6] | outcome [7] | max response [8] 0.853% | Potency [10] | Potency [9]

CC(C)c1ccc(C=O)cc1
inactive: outcome [1] | Potency [2] | Potency [3] | outcome [4] | Potency [5] | Potency [6] | outcome [7] | max response [8] 13.2% | Potency [10] | Potency [9]

CCCC(=O)Nc1ccc(OCC(O)CNC(C)C)c(C(C)=O)c1 (stereo not drawn)
inactive: outcome [1] | Potency [2] | Potency [3] | outcome [4] | Potency [5] | Potency [6] | outcome [7] | max response [8] 4% | Potency [10] | Potency [9]

N[C@@H](Cc1ccc(O)cc1)C(=O)O
inactive: activity change, negative = cytotoxicity [1] -0.685% [at 6.97 µM] | activity change, negative = cytotoxic [2] -0.171% [at 6.97 µM] | cytotoxicity [3] 1.14% [at 6.97 µM] | activity change, negative = cytotoxic [4] 1.47% [at 6.97 µM] | cytotoxicity increase [5] -0.009% [at 6.97 µM] | activity change, negative = cytotoxicity [6] 0.747% [at 6.97 µM] | viability change, negative = cytotoxic [7] 0.728% [at 6.97 µM] | max response [8] -1.3% | activity change [10] 2.02% [at 6.97 µM, active compounds read high] | cytotoxicity increase [9] -12.3% [at 6.97 µM]

C/C(=C1\CCOC(=O)S1)N(C=O)Cc1cnc(C)nc1N
inactive: outcome [1] | Potency [2] | Potency [3] | outcome [4] | Potency [5] | Potency [6] | outcome [7] | max response [8] 3.03% | Potency [10] | Potency [9]

O=C(Cn1ccnc1[N+](=O)[O-])NCc1ccccc1
inactive: outcome [1] | Potency [2] | Potency [3] | outcome [4] | Potency [5] | Potency [6] | outcome [7] | max response [8] -1.45% | Potency [10] | Potency [9]

COc1cc(OC)nc(O[C@H](C(=O)O)C(OC)(c2ccccc2)c2ccccc2)n1
inactive: outcome [1] | Potency [2] | Potency [3] | outcome [4] | Potency [5] | Potency [6] | outcome [7] | max response [8] 4.04% | Potency [9]

CC(=O)C(C)O (stereo not drawn)
inactive: outcome [1] | Potency [2] | Potency [3] | outcome [4] | Potency [5] | Potency [6] | outcome [7] | max response [8] 16% | Potency [10] | Potency [9]

O=C(O)[C@H](O)c1ccccc1
inactive: outcome [1] | Potency [2] | Potency [3] | outcome [4] | Potency [5] | Potency [6] | outcome [7] | max response [8] 0.819% | Potency [10] | Potency [9]

CC(S)C(C)S (stereo not drawn)
inactive: outcome [1] | Potency [2] | Potency [3] | outcome [4] | Potency [5] | Potency [6] | outcome [7] | max response [8] 7.38% | Potency [10] | Potency [9]

CN(C)C(C)(C)CO
inactive: outcome [1] | Potency [2] | Potency [3] | outcome [4] | Potency [5] | Potency [6] | outcome [7] | max response [8] 1.89% | Potency [10] | Potency [9]

CCO[Si](CC)(OCC)OCC
inactive: outcome [1] | Potency [2] | Potency [3] | outcome [4] | Potency [5] | Potency [6] | outcome [7] | max response [8] -9.96% | Potency [10] | Potency [9]
